# Experimental data reported in PubChem BioAssay.
# Values joined by “and” are separate entries in the source; they are usually repeats but may differ in a detail not shown here. Equal values may be shown once. A number with no mark means an inactive call. Results filed as inconclusive are left out. Active and inactive are the calls of the source. Unless noted, no rule for the calls is given here.
# Legend:
# [1] = signal quenchers or enhancers, Cy5 substrate/SSB – biochemical, NIH Clinical Collection, E. coli SSB, artefact control for HCV NS3 helicase inhibitor project (AID 743268); details: Cy5-oligo bound E. coli SSB, fluorescence interference
# [2] = tested on: Hepatitis C virus NS3 helicase; experiment: blockers of NS3h binding to DNA – biochemical, fluorescence polarization, NIH Clinical Collection, primary screen (AID 743270); details: NS3 helicase binding to Cy5-dT15 DNA, hits give high values, concentration not given here
# [3] = biological target: Single-stranded DNA-binding protein (Escherichia coli (strain K12)) (UniProt P0AGE0); experiment: SSB-ssDNA binding inhibitors – biochemical, fluorescence polarization, NIH Clinical Collection, counter-screen for HCV NS3 helicase inhibitor project (AID 743271; in the data active = inhibition above about 28%); details: E. coli SSB-DNA binding, hits give high values, concentration not given here
# [4] = compounds distorting NS3 helicase fluorescence signal – biochemical, NIH Clinical Collection, artefact control for HCV NS3 helicase inhibitor project (AID 743272); details: fluorescence interference counterscreen, HCV NS3 helicase assay; hits give low values;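 also: HCV NS3 helicase with a Cy5 labelled single stranded DNA probe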
# [5] = tested on: Neuropilin-2 / VEGF-C interaction (human); experiment: small molecules blocking Neuropilin-2/VEGF-C interaction – biochemical, microplate binding format, z-score (AID 743281); details: microplate NRP2/VEGF-C binding assay; hits give low values
# [6] = viability loss in pontine glioma line – cell-based, SU-DIPG-XVII, MIPE5.0, CellTiter-Glo, qHTS, dose response (AID 1347060; cut-off not given, nearly all actives have AC50 up to about 26 µM;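 as to AC50: cells exposed to compound for 48 hours before viability readout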); details: CellTiter-Glo ATP luminescence
# [7] = viability loss in pontine glioma line – cell-based, SU-DIPG-XIII, MIPE4.0, CellTiter-Glo, qHTS, dose response (AID 1347061; cut-off not given, nearly all actives have AC50 up to about 37 µM;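 also: cells exposed to compound for 48 hours before readout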); details: CellTiter-Glo ATP luminescence
# [8] = viability loss in pontine glioma line – cell-based, JHH-DIPG-1, MIPE4.0, CellTiter-Glo, qHTS, dose response (AID 1347062; cut-off not given, nearly all actives have AC50 up to about 27 µM;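 as to AC50: cells exposed to compound for two days before readout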); details: JHH-DIPG-1 viability, CellTiter-Glo ATP luminescence
# [9] = viability loss in pontine glioma line – cell-based, SU-DIPG-IV, MIPE4.0, CellTiter-Glo, qHTS, dose response (AID 1347063; cut-off not given, nearly all actives have AC50 up to about 30 µM;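 also: compound exposure lasted 48 hours before the viability readout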); details: CellTiter-Glo ATP luminescence
# [10] = growth inhibition of DIPG cells – cell-based, MIPE4.0 library, CellTiter-Glo luminescence, qHTS (AID 1347066; cut-off not given, nearly all actives have AC50 up to about 30 µM;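 also: cells exposed to compound for 48 hours before readout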); details: SU-DIPG-VI viability, CellTiter-Glo ATP luminescence
# [11] = JHH-DIPG-1 glioma cell viability, MIPE5.0 library, CellTiter-Glo luminescence, qHTS (AID 1347067; cut-off not given, nearly all actives have AC50 up to about 26 µM;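 also: cells exposed to compound for 48 hours before readout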); details: JHH-DIPG-1 glioma viability, CellTiter-Glo ATP luminescence
# [12] = growth inhibition of DIPG cells – cell-based, MIPE5.0 library, qHTS (AID 1347068; cut-off not given, nearly all actives have IC50 up to about 30 µM;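 as to IC50: cells exposed to compound for 48 hours before viability readout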); details: SU-DIPG-XXV viability
# F380Y/beta4 = experiment: BK channel mutant inhibitors and activators – cell-based, U2OS BacMam, thallium flux, beta subunits, selectivity assay, profiling panel (AID 1259406;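 active = thallium flux through the channel raised or lowered by more than 3 SD from vehicle-only wells, actives on both sides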;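 also: initial slope of Thallos dye fluorescence rise after thallium is added; log ratio against the mean of 0.3% DMSO vehicle wells on the same plate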); details: U2OS BacMam BK variants, at 30 µM
# [13] = biological target: Calcium-activated potassium channel subunit alpha-1 (Homo sapiens) + Leucine-rich repeat-containing protein 26 (Homo sapiens) (UniProt Q12791+Q2I0M4); experiment: as above; details: U2OS BacMam BK variants, F380Y/Slo1WT/gamma1, at 30 µM
# Calcium-activated potassium channel subunit alpha-1 (Homo sapiens) + Leucine-rich repeat-containing protein 26 (Homo sapiens), sequence (Q2I0M4 whole entry, looked up, one chain of several): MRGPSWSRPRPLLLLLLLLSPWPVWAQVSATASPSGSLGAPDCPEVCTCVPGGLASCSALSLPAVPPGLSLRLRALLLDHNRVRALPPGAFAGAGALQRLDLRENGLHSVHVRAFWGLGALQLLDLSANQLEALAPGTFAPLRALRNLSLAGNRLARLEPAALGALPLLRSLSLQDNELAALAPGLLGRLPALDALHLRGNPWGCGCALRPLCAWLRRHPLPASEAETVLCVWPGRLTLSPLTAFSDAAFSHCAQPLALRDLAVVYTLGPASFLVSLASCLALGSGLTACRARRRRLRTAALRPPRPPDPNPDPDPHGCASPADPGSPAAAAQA
# R275C/beta4 = experiment: as above; details: U2OS BacMam BK variants, at 30 µM
# [14] = tested on: Aerobactin synthetase IucA (Klebsiella pneumoniae); experiment: inhibition of K. pneumoniae IucA enzyme – biochemical, Tocris library, absorbance (AID 1345561); details: purified IucA enzyme assay, absorbance (OD) read-out; hits give low values;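 tested at 8 µM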;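 also: 100% = enzyme without compound and 0% = no enzyme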
smiles,measurement,setting,value
CC(NC(C)(C)C)C(=O)c1cccc(Cl)c1 (centres undefined),fluorescence ratio,[1],1.04 and 1.06
same,inhibition,[2],-3.56% and 3.56%
same,inhibition,[3],-3.18% and 3.75%
same,fluorescence ratio,[4],1
same,z-score,[5],-0.243 and -0.0135
same,outcome,[6],inactive
same,outcome,[7],inactive
same,outcome,[8],inactive
same,outcome,[9],inactive
same,outcome,[10],inactive
same,outcome,[11],inactive
same,outcome,[12],inactive
same,log fold change Tl+ flux,F380Y/beta4,-0.0339 and 0.00749
same,log fold change Tl+ flux,[13],-0.0374 and -0.0597
same,log fold change Tl+ flux,R275C/beta4,-0.00901 and 0.0176
CN1C(=O)CCS(=O)(=O)C1c1ccc(Cl)cc1 (centres undefined),remaining activity,[14],97.1%
same,outcome,[6],inactive
same,outcome,[7],inactive
same,outcome,[8],inactive
same,outcome,[9],inactive
same,outcome,[10],inactive
same,outcome,[11],inactive
same,outcome,[12],inactive
C[C@@H]1C[C@@H]([C@H](O)CC2CC(=O)NC(=O)C2)C(=O)[C@@H](C)C1,AC50,[6],934 nM (active)
same,AC50,[8],743 nM (active)
same,AC50,[9],469 nM (active)
same,outcome,[10],inactive
same,IC50,[12],934 nM (active)
CCC1(C2=NCCN2)Cc2ccccc2O1 (centres undefined),remaining activity,[14],98.6%
CCCC(C)(COC(N)=O)COC(=O)NC(C)C (centres undefined),fluorescence ratio,[1],1.01
same,inhibition,[2],-6.82%
same,inhibition,[3],-2%
same,fluorescence ratio,[4],0.93
same,outcome,[7],inactive
same,outcome,[10],inactive
same,log fold change Tl+ flux,F380Y/beta4,0.0106
same,log fold change Tl+ flux,[13],0.00552
same,log fold change Tl+ flux,R275C/beta4,0.0318
CN(C)[C@@H]1C(=O)C(C(N)=O)=C(O)[C@@]2(O)C(=O)C3=C(O)c4c(O)cccc4[C@@](C)(O)[C@H]3[C@H](O)[C@@H]12,fluorescence ratio,[1],1.03
same,inhibition,[2],-4.09%
same,inhibition,[3],4.86%
same,fluorescence ratio,[4],0.85
same,outcome,[6],inactive
same,outcome,[7],inactive
same,outcome,[8],inactive
same,outcome,[9],inactive
same,outcome,[10],inactive
same,outcome,[11],inactive
same,outcome,[12],inactive
same,log fold change Tl+ flux,F380Y/beta4,-0.0391
same,log fold change Tl+ flux,[13],0.0226
same,log fold change Tl+ flux,R275C/beta4,0.0299
O=C(O)c1nn(Cc2ccc(Cl)cc2Cl)c2ccccc12,remaining activity,[14],90.4%
same,outcome,[6],inactive
same,outcome,[7],inactive
same,outcome,[9],inactive
same,outcome,[10],inactive
same,outcome,[11],inactive
same,outcome,[12],inactive
N[C@@H](Cc1ccc(N(CCCl)CCCl)cc1)C(=O)O,AC50,[6],4170 nM (active)
same,AC50,[8],23500 nM (active)
same,AC50,[9],13200 nM (active)
same,IC50,[12],29500 nM (active)
CCC1(c2ccc(N)cc2)CCC(=O)NC1=O (centres undefined),fluorescence ratio,[1],1.03
same,inhibition,[2],-2.27%
same,inhibition,[3],-2%
same,fluorescence ratio,[4],1.04
same,outcome,[6],inactive
same,outcome,[7],inactive
same,outcome,[9],inactive
same,outcome,[10],inactive
same,outcome,[11],inactive
same,outcome,[12],inactive
same,log fold change Tl+ flux,F380Y/beta4,-0.00944
same,log fold change Tl+ flux,[13],-0.0199
same,log fold change Tl+ flux,R275C/beta4,0.0132
COc1ccc(C(CN(C)C)C2(O)CCCCC2)cc1 (centres undefined),fluorescence ratio,[1],1.07
same,inhibition,[2],-2.77%
same,inhibition,[3],1.44%
same,fluorescence ratio,[4],0.93
same,z-score,[5],0.57
same,outcome,[7],inactive
same,outcome,[8],inactive
same,outcome,[9],inactive
same,outcome,[10],inactive
same,log fold change Tl+ flux,F380Y/beta4,0.00869
same,log fold change Tl+ flux,[13],-0.00535
same,log fold change Tl+ flux,R275C/beta4,0.0192
COC(=O)C1=CCCN(C)C1,outcome,[9],inactive
same,outcome,[10],inactive
O=c1[nH]c2ccccc2n1C1CCN(CCCC(c2ccc(F)cc2)c2ccc(F)cc2)CC1,remaining activity,[14],106%
O=c1[nH]c2ccccc2n1CCCN1CCC(n2c(=O)[nH]c3cc(Cl)ccc32)CC1,remaining activity,[14],103%
same,outcome,[6],inactive
same,outcome,[7],inactive
same,outcome,[8],inactive
same,outcome,[10],inactive
same,outcome,[12],inactive
N[C@@H]1C[C@H]1c1ccccc1,remaining activity,[14],124%
same,outcome,[6],inactive
same,outcome,[7],inactive
same,outcome,[8],inactive
same,outcome,[9],inactive
same,outcome,[10],inactive
same,outcome,[11],inactive
same,outcome,[12],inactive
C[C@@H]1O[C@@H](O[C@H]2C[C@@H](O)[C@]3(CO)[C@H]4[C@H](O)C[C@]5(C)[C@@H](C6=CC(=O)OC6)CC[C@]5(O)[C@@H]4CC[C@]3(O)C2)[C@H](O)[C@H](O)[C@H]1O,AC50,[6],52.5 nM (active)
same,AC50,[7],13.2 nM (active)
same,AC50,[8],6.62 nM (active)
same,AC50,[9],14.8 nM (active)
same,AC50,[10],29.6 nM (active)
same,AC50,[11],18.6 nM (active)
C[C@@H]1CC[C@H]2[C@@H](C)C(=O)O[C@@H]3O[C@@]4(C)CC[C@@H]1[C@]32OO4,remaining activity,[14],94.3%
same,outcome,[6],inactive
same,outcome,[7],inactive
same,outcome,[8],inactive
same,outcome,[10],inactive
same,outcome,[11],inactive
same,outcome,[12],inactive
C=C(C)[C@H]1CN[C@H](C(=O)O)[C@H]1CC(=O)O,remaining activity,[14],116%
